NadD inh = inhibitors of S. aureus NadD, primary screen, biochemical, colorimetric, uHTS; 360,000 compounds, 0.78% hits; inhibition, % at 20 µM; purified NadD enzyme, colorimetric absorbance read-out; in the data active = inhibition above about 26%
GRK2 aptamer HTS = compounds blocking aptamer binding on GRK2 – biochemical, human GRK2, bead flow cytometry, HTS, primary screen. Beta-adrenergic receptor kinase 1 (Homo sapiens), P25098. FAM-aptamer displacement from GRK2. inhibition of aptamer binding, % at 10 µM. 330,000 compounds, 0.59% hits. AID 488847, 2010;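 active = inhibition of aptamer binding above 40%, roughly 3 SD of noise, on plates passing a quality check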;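 also: median bead fluorescence of bound FAM aptamer so fluorescent compounds give negative values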
B2AR ag = beta2AR agonists driving receptor internalization, primary screen, cell-based, FAP fluorogen, flow cytometry | Am2.2-beta2AR cells | 340,000 compounds, 0.43% hits | response, % (no concentration beside the values) | Beta-2 adrenergic receptor (Homo sapiens), P07550 | AID 504454, 2011;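 active = response above a set limit, near 3 SD of response in nonfluorescent compounds, cut at about 42% in these data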
Granule exo inh = LAMP-1 surface exposure blockers, TALL-104 cells – cell-based, flow cytometry, MLPCN library, primary screen; TALL-104 LAMP-1 surface exposure; cells stimulated with thapsigargin and PMA; inhibition, % at 10 µM; 360,000 compounds, 0.66% hits;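 active = inhibition above about 55%, limit read from the data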
PP1 inh = PP1-alpha phosphatase inhibitors, primary screen, counter-screen for PP5 inhibitor project, biochemical, fluorescence, OMFP substrate, single point; Serine/threonine-protein phosphatase PP1-alpha catalytic subunit (Homo sapiens), P62136; purified PP1alpha; inhibition, % at 6.7 µM; 320,000 compounds, 0.9% hits; AID 2235, 2010;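 active = inhibition above the mean inhibition of all tested compounds plus 3 SD, computed separately for each screening campaign, cut at about 15% in these data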
Target sequence (P62136 whole entry, looked up): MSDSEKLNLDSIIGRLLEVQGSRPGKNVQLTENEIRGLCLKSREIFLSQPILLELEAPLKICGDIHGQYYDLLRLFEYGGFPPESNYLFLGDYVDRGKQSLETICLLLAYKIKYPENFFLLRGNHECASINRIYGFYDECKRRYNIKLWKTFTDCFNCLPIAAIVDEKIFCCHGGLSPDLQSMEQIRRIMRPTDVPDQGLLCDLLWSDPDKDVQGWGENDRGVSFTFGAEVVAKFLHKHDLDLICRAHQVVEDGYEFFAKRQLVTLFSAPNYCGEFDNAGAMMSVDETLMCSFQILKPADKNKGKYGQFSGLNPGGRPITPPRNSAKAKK
Numbers without * were called inactive; ? = inconclusive; · = no result shown. Rows were chosen to be rich in hits. Some 2.9% of all compounds tested hit in one or more screens of this group.

SMILES	NadD inh	GRK2 aptamer HTS	B2AR ag	Granule exo inh	PP1 inh
Cc1cc(N2CCN(C)CC2)nc2ccc(NC(=S)N3CCC4(CC3)OCCO4)cc12	-3	4	-2	3	-4
CC(=O)Nc1nnc(-c2ccc3c(c2)CCCC3)o1	8	3	-10	2	-1
c1cn(CC2(Cn3ccnc3)COC2)cn1	-5	2	-9	-2	0
CCC(C(=O)NC(C)(C)C)N(Cc1ccco1)C(=O)CNS(=O)(=O)c1ccc(OC)cc1 (configuration not stated)	-1	0	-3	9	-1
C#CCOCCOCCOCCNc1nc(N2CCN(C(=O)CCCCCCCCCCNC(=O)[C@H](CCCCN)n3cc(CCO)nn3)CC2)nc(N2CCN(C(=O)CCCCCCCCCCNC(=O)[C@@H]([C@H](C)O)n3cc(C)nn3)CC2)n1	16	0	87*	-4	15
CCOP(=O)(OCC)C(NC(=O)Nc1ccc(Cl)c(Cl)c1)C(N)=O (configuration not stated)	-8	3	2	-3	17*
Cn1nc(NC(=O)CC23CC4CC(CC(C4)C2)C3)c2c(F)cccc21	-6	3	1	-4	-2
O=C(C(=Cc1ccccc1)CN1CCCCC1)c1ccccc1	-2	·	49*	4	·
COc1cccc(CNC(=O)c2ccc3nc[nH]c3c2)c1	0	0	7	-5	-3
COc1cccc2cc(C(=O)C3=C(O)C(=O)N(c4cc(C)on4)C3c3cccs3)oc12 (configuration not stated)	13	3	13	?	23*
O=C(NCC1CCCO1)c1cccc(NC(=O)c2ccc(Br)cc2)c1 (configuration not stated)	1	5	-2	-2	-8
COc1cccc2sc3ccc(C#CC4(N)CCCCC4)cc3c(=O)c12	3	0	26	2	3
COc1ccc(-c2sc3ccc(OC)cc3c2C#Cc2cncn2C)cc1	19	0	21	2	·
CC(/C=C1\SC(=S)N(CCC(=O)Nc2ccc(O)cc2)C1=O)=C\c1ccccc1	21	2	12	2	15*
Cc1ccc(-c2onc3ccc(C4(C)OCCO4)cc23)cc1	2	1	4	2	1
CC1(OC(=O)C2CCCC2)C(=O)C=C2C=C(c3ccsc3)N(CCc3c[nH]c4ccccc34)C=C2C1=O (configuration not stated)	18	3	2	0	17*
CCCCCc1cc(=O)oc2c(C(CCN3CCCC(C)C3)c3cc(OC)c(OC)c(OC)c3)c(OC)cc(OC)c12 (configuration not stated)	11	1	14	17	4
CCN1C/C(=C\c2cccc([N+](=O)[O-])c2)C(=O)/C(=C/c2cccc([N+](=O)[O-])c2)C1	20	·	85*	83*	·
Nc1ccc(C(=O)N/N=C\c2cc(N=Nc3cccc4ccccc34)ccc2O)cc1	41*	0	·	-4	7
COC(=O)/C(=C\c1c[nH]c2ccccc12)NC(C)=O	-3	0	8	-1	16*
CCCCOc1nc2ccccc2nc1NS(=O)(=O)c1ccc(F)cc1	-4	0	11	13	2
O=C(Nc1cccc(F)c1)c1c(O)c2cccc3c2n(c1=O)CCC3	·	78*	·	·	-6
CCOC(=O)Nc1ccc2c(COC(=O)C(NS(=O)(=O)c3ccc(Cl)cc3)C(C)O)cc(=O)oc2c1 (configuration not stated)	4	0	8	0	·
Cc1cc(C)c(Nc2cc(S(=O)(=O)O)c(N)c3c2C(=O)c2ccccc2C3=O)c(C)c1	30*	1	2	-12	25*
O=C(OCN1C(=O)c2ccccc2C1=O)C1CCCCC1	0	0	-2	-2	1
SMILES	NadD inh	GRK2 aptamer HTS	B2AR ag	Granule exo inh	PP1 inh
CN1C/C(=C/c2cccnc2)C(=O)/C(=C/c2cccnc2)C1	3	3	43*	24	-1
C=C(C)C(=O)Nc1cccc(C2=NOC3(C2)C[C@H](C(N)=O)N(C(=O)COc2ccc(Cl)cc2)C3)c1 (some centres not stated)	-8	97*	-18	-2	6
C=CCOC(=O)C1=C(C)NC(=O)NC1c1cc2c(cc1Br)OCO2 (configuration not stated)	0	2	-10	-2	0
O=C(CN(c1ccccc1Cl)S(=O)(=O)c1ccccc1)N/N=C/c1ccccc1C(=O)O	1	0	21	-1	1
COc1ccc(C(=O)C2CCCN(S(=O)(=O)c3ccc(C(C)=O)cc3)C2)c(C)c1 (configuration not stated)	-3	1	-7	1	0
COc1ccc(NC(=O)CN2C(=O)/C(=C3\SC(=S)N(CCC(=O)O)C3=O)c3ccccc32)cc1	51*	0	4	1	-1
Cc1ccccc1CN1N=C(/C=C/c2ccccc2)CCC1=O	-8	1	48*	-4	-1
Cc1ccc2nc(N(CCCN(C)C)C(=O)c3ccc(S(=O)(=O)N4CCc5ccccc5C4)cc3)sc2c1	9	40	18	47	10
O=C1NC[C@H](CCCCN2C[C@H](Cc3ccc(O)cc3)N(CCc3ccccc3)C(=O)C2=O)N(CC2CCCCC2)C1=O	19	·	·	-9	·
O=c1cc(-c2ccccc2)[nH]n1-c1ccc([N+](=O)[O-])cc1	-1	3	21	-1	16*
COc1cccc(NC(=O)CSc2nnc(-c3ccoc3C)n2C)c1	-13	3	14	2	-4
COC(=O)c1ccc(OC(C)C(=O)c2ccc(C)cc2)cc1 (configuration not stated)	-9	0	-4	-2	-2
Cc1ccccc1OCC(=O)Nc1sc2c(c1C#N)CC(C)(C)NC2(C)C	-9	0	-14	59*	1
Cc1cccn2c(=O)c3cc(C(=O)NC4CCCC4)c(=N)n(Cc4ccc(F)cc4)c3nc12	14	0	103*	3	-2
COc1ccc(-c2cccc(NC(=O)c3cccs3)c2)nn1	1	2	2	-7	-5
O=C(O)CCn1cc(C2CC(c3ccccc3)=NN2c2ccccc2)c(-c2ccccc2)n1 (configuration not stated)	4	1	8	-3	15*
COCCNC(=O)C1(C)CCCN(C(=O)c2cc(OC)c(OC)c(OC)c2)C1 (configuration not stated)	0	·	·	0	·
CC1Cc2cc(/C(O)=C3/C(=O)C(=O)N(CCCn4ccnc4)C3c3ccncc3)ccc2O1 (configuration not stated)	-3	1	4	4	-2
COC(=O)CCC(=O)OC1(C)C(=O)C=C2C=C(c3ccsc3)OC=C2C1=O (configuration not stated)	35*	8	23	-8	2
Cc1ccc(S(=O)(=O)Cc2cc(F)c([N+](=O)[O-])cc2[N+](=O)[O-])cc1	0	3	28	72*	4
CCOC(=O)c1ccccc1NC(=O)COC(=O)C1CCCC1	-5	0	-2	11	-7
Cc1ccc(-c2nc3ccccc3s2)cc1NC(=S)NC(=O)/C=C/c1ccco1	24	0	-7	0	1
S=C(Nc1cccc(Cl)c1)N(CCCN1CCCC1)Cc1cccn1Cc1ccc(Cl)cc1	-4	0	27	85*	6
N/C(=N\OC(=O)C(c1ccccc1)c1ccccc1)c1ccccn1	3	0	58*	-1	5

Assay outcomes (PubChem BioAssay)
